# According to the supplement of paper PMC4466140:
# B1: unnamed (peptide)
# chain: KRNRLKILLPFLEQS
# Target: AgAbp1
# Experiment: SPOT peptide array binding signal intensity (averaged, normalized) (arbitrary units (background-subtracted, floor 0; scale differs between SH3 domains)); higher = stronger binding of the SH3 domain to the peptide
# How it was run: (§1)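 GST-fused SH3 domains from four yeast species were expressed in E. coli BL21(DE3), purified on glutathione Sepharose and incubated at 10 μg/ml overnight at 4°C in TBS-based blocking buffer on cellulose membranes carrying synthetic 15-mer peptides, with cysteines replaced by serines. Bound protein was detected with anti-GST antibody, an HRP anti-mouse secondary and luminol, then imaged and quantified with Genespotter. Binding signal is the normalized, background-subtracted spot intensity averaged over replicates, in arbitrary units that differ between domains.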
row,Binder,SPOT peptide array binding signal intensity
1,B1,7

# Target: AgBbc1
# Experiment: as above
# How it was run: as §1
row,Binder,SPOT peptide array binding signal intensity
1,B1,1.75

# Target: AgBem1-D1
# Experiment: as above
# How it was run: as §1
row,Binder,SPOT peptide array binding signal intensity
1,B1,102

# Target: AgBzz1-D1
# Experiment: as above
# How it was run: as §1
row,Binder,SPOT peptide array binding signal intensity
1,B1,9

# Target: AgBzz1-D2
# Experiment: as above
# How it was run: as §1
row,Binder,SPOT peptide array binding signal intensity
1,B1,41

# Target: AgCyk3
# Experiment: as above
# How it was run: as §1
row,Binder,SPOT peptide array binding signal intensity
1,B1,0.5

# Target: AgFus1
# Experiment: as above
# How it was run: as §1
row,Binder,SPOT peptide array binding signal intensity
1,B1,1340

# Target: AgHof1
# Experiment: as above
# How it was run: as §1
row,Binder,SPOT peptide array binding signal intensity
1,B1,30.5

# Target: AgHse1
# Experiment: as above
# How it was run: as §1
row,Binder,SPOT peptide array binding signal intensity
1,B1,1380

# Target: AgLsb1
# Experiment: as above
# How it was run: as §1
row,Binder,SPOT peptide array binding signal intensity
1,B1,3.5

# Target: AgLsb4
# Experiment: as above
# How it was run: as §1
row,Binder,SPOT peptide array binding signal intensity
1,B1,126

# Target: AgMyo5
# Experiment: as above
# How it was run: as §1
row,Binder,SPOT peptide array binding signal intensity
1,B1,0.5

# Target: AgNbp2
# Experiment: as above
# How it was run: as §1
row,Binder,SPOT peptide array binding signal intensity
1,B1,102

# Target: AgRvs167
# Experiment: as above
# How it was run: as §1
row,Binder,SPOT peptide array binding signal intensity
1,B1,2.33

# Target: AgSho1
# Experiment: as above
# How it was run: as §1
row,Binder,SPOT peptide array binding signal intensity
1,B1,200

# Target: AgSla1-D1-D2
# Experiment: as above
# How it was run: as §1
row,Binder,SPOT peptide array binding signal intensity
1,B1,49.5

# Target: AgSla1-D3
# Experiment: as above
# How it was run: as §1
row,Binder,SPOT peptide array binding signal intensity
1,B1,12.5

# Target: CaAbp1-D1
# Experiment: as above
# How it was run: as §1
row,Binder,SPOT peptide array binding signal intensity
1,B1,342

# Target: CaAbp1-D2
# Experiment: as above
# How it was run: as §1
row,Binder,SPOT peptide array binding signal intensity
1,B1,154

# Target: CaBbc1
# Experiment: as above
# How it was run: as §1
row,Binder,SPOT peptide array binding signal intensity
1,B1,27

# Target: CaBem1-D1
# Experiment: as above
# How it was run: as §1
row,Binder,SPOT peptide array binding signal intensity
1,B1,≤ 0

# Target: CaBzz1-D1
# Experiment: as above
# How it was run: as §1
row,Binder,SPOT peptide array binding signal intensity
1,B1,5

# Target: CaBzz1-D2
# Experiment: as above
# How it was run: as §1
row,Binder,SPOT peptide array binding signal intensity
1,B1,66.8

# Target: CaCyk3
# Experiment: as above
# How it was run: as §1
row,Binder,SPOT peptide array binding signal intensity
1,B1,3

# Target: CaFus1
# Experiment: as above
# How it was run: as §1
row,Binder,SPOT peptide array binding signal intensity
1,B1,4760

# Target: CaHof1
# Experiment: as above
# How it was run: as §1
row,Binder,SPOT peptide array binding signal intensity
1,B1,0.5

# Target: CaHse1
# Experiment: as above
# How it was run: as §1
row,Binder,SPOT peptide array binding signal intensity
1,B1,57.2

# Target: CaLsb1
# Experiment: as above
# How it was run: as §1
row,Binder,SPOT peptide array binding signal intensity
1,B1,9.75

# Target: CaLsb4
# Experiment: as above
# How it was run: as §1
row,Binder,SPOT peptide array binding signal intensity
1,B1,21

# Target: CaMyo5
# Experiment: as above
# How it was run: as §1
row,Binder,SPOT peptide array binding signal intensity
1,B1,3

# Target: CaNbp2
# Experiment: as above
# How it was run: as §1
row,Binder,SPOT peptide array binding signal intensity
1,B1,742

# Target: CaRvs167
# Experiment: as above
# How it was run: as §1
row,Binder,SPOT peptide array binding signal intensity
1,B1,61.5

# Target: CaRvs167-3
# Experiment: as above
# How it was run: as §1
row,Binder,SPOT peptide array binding signal intensity
1,B1,828

# Target: CaSho1
# Experiment: as above
# How it was run: as §1
row,Binder,SPOT peptide array binding signal intensity
1,B1,1220

# Target: CaSla1-D1-D2
# Experiment: as above
# How it was run: as §1
row,Binder,SPOT peptide array binding signal intensity
1,B1,5

# Target: CaSla1-D3
# Experiment: as above
# How it was run: as §1
row,Binder,SPOT peptide array binding signal intensity
1,B1,136

# Target: ScAbp1
# Experiment: as above
# How it was run: as §1
row,Binder,SPOT peptide array binding signal intensity
1,B1,54

# Target: ScBbc1
# Experiment: as above
# How it was run: as §1
row,Binder,SPOT peptide array binding signal intensity
1,B1,2.5

# Target: ScBem1-D1
# Experiment: as above
# How it was run: as §1
row,Binder,SPOT peptide array binding signal intensity
1,B1,74

# Target: ScBzz1-D1
# Experiment: as above
# How it was run: as §1
row,Binder,SPOT peptide array binding signal intensity
1,B1,20.5

# Target: ScBzz1-D2
# Experiment: as above
# How it was run: as §1
row,Binder,SPOT peptide array binding signal intensity
1,B1,53

# Target: ScCyk3
# Experiment: as above
# How it was run: as §1
row,Binder,SPOT peptide array binding signal intensity
1,B1,102

# Target: ScFus1
# Experiment: as above
# How it was run: as §1
row,Binder,SPOT peptide array binding signal intensity
1,B1,1980

# Target: ScHof1
# Experiment: as above
# How it was run: as §1
row,Binder,SPOT peptide array binding signal intensity
1,B1,1.5

# Target: ScHse1
# Experiment: as above
# How it was run: as §1
row,Binder,SPOT peptide array binding signal intensity
1,B1,2110

# Target: ScLsb1
# Experiment: as above
# How it was run: as §1
row,Binder,SPOT peptide array binding signal intensity
1,B1,3

# Target: ScLsb2
# Experiment: as above
# How it was run: as §1
row,Binder,SPOT peptide array binding signal intensity
1,B1,5

# Target: ScLsb3
# Experiment: as above
# How it was run: as §1
row,Binder,SPOT peptide array binding signal intensity
1,B1,145

# Target: ScLsb4
# Experiment: as above
# How it was run: as §1
row,Binder,SPOT peptide array binding signal intensity
1,B1,9.5

# Target: ScMyo3
# Experiment: as above
# How it was run: as §1
row,Binder,SPOT peptide array binding signal intensity
1,B1,2.5

# Target: ScMyo5
# Experiment: as above
# How it was run: as §1
row,Binder,SPOT peptide array binding signal intensity
1,B1,2.25

# Target: ScNbp2
# Experiment: as above
# How it was run: as §1
row,Binder,SPOT peptide array binding signal intensity
1,B1,130

# Target: ScPex13
# Experiment: as above
# How it was run: as §1
row,Binder,SPOT peptide array binding signal intensity
1,B1,0.25

# Target: ScRvs167
# Experiment: as above
# How it was run: as §1
row,Binder,SPOT peptide array binding signal intensity
1,B1,18.2

# Target: ScSho1
# Experiment: as above
# How it was run: as §1
row,Binder,SPOT peptide array binding signal intensity
1,B1,1290

# Target: ScSla1-D1-D2
# Experiment: as above
# How it was run: as §1
row,Binder,SPOT peptide array binding signal intensity
1,B1,122

# Target: ScSla1-D3
# Experiment: as above
# How it was run: as §1
row,Binder,SPOT peptide array binding signal intensity
1,B1,3.25

# Target: SpAbp1-D1
# Experiment: as above
# How it was run: as §1
row,Binder,SPOT peptide array binding signal intensity
1,B1,114

# Target: SpBbc1
# Experiment: as above
# How it was run: as §1
row,Binder,SPOT peptide array binding signal intensity
1,B1,1.5

# Target: SpBzz1-D1
# Experiment: as above
# How it was run: as §1
row,Binder,SPOT peptide array binding signal intensity
1,B1,90

# Target: SpBzz1-D2
# Experiment: as above
# How it was run: as §1
row,Binder,SPOT peptide array binding signal intensity
1,B1,≤ 0

# Target: SpCyk3
# Experiment: as above
# How it was run: as §1
row,Binder,SPOT peptide array binding signal intensity
1,B1,3

# Target: SpHof1
# Experiment: as above
# How it was run: as §1
row,Binder,SPOT peptide array binding signal intensity
1,B1,142

# Target: SpHof1-2
# Experiment: as above
# How it was run: as §1
row,Binder,SPOT peptide array binding signal intensity
1,B1,14

# Target: SpHof1-3
# Experiment: as above
# How it was run: as §1
row,Binder,SPOT peptide array binding signal intensity
1,B1,624

# Target: SpHse1
# Experiment: as above
# How it was run: as §1
row,Binder,SPOT peptide array binding signal intensity
1,B1,1780

# Target: SpLsb1
# Experiment: as above
# How it was run: as §1
row,Binder,SPOT peptide array binding signal intensity
1,B1,1.5

# Target: SpLsb4
# Experiment: as above
# How it was run: as §1
row,Binder,SPOT peptide array binding signal intensity
1,B1,56

# Target: SpMyo1
# Experiment: as above
# How it was run: as §1
row,Binder,SPOT peptide array binding signal intensity
1,B1,5.5

# Target: SpNbp2
# Experiment: as above
# How it was run: as §1
row,Binder,SPOT peptide array binding signal intensity
1,B1,443

# Target: SpPex13
# Experiment: as above
# How it was run: as §1
row,Binder,SPOT peptide array binding signal intensity
1,B1,21

# Target: SpRvs167
# Experiment: as above
# How it was run: as §1
row,Binder,SPOT peptide array binding signal intensity
1,B1,7.5

# Target: SpSla1-D1-D2
# Experiment: as above
# How it was run: as §1
row,Binder,SPOT peptide array binding signal intensity
1,B1,≤ 0

# Target: SpSla1-D3
# Experiment: as above
# How it was run: as §1
row,Binder,SPOT peptide array binding signal intensity
1,B1,11
